For 62 molecules, inhibition results are on record in PubChem BioAssay AID2013 (Sanford-Burnham Center for Chemical Genomics, 2009).

About 370 (0.13%) of roughly 290,000 compounds were called active.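 The calls were made as follows: active = spots per cell inhibited over 60%, with over 100 cells counted and total cytoplasm intensity under 500,000; inconclusive = wells with under 100 cells, flagged as likely toxic; inactive = the rest.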 Shown is part of a subset that was picked to be rich in actives. Entries with a potency or affinity are not part of this list.

This experiment deals with G-protein coupled receptor 55 (Homo sapiens) (UniProt Q9Y2T6). In words: inhibition of LPI-stimulated GPR55 beta-arrestin translocation – imaging, U2OS, beta-arrestin-GFP, LPI agonist, primary screen (AID 2013).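 Also: U2OS cells stably carrying GPR55 and arrestin-GFP stimulated by 5 µM LPI near EC80; imaged beta-arrestin-GFP aggregate spots per cell after agonist stimulation; plate controls were LPI-stimulated DMSO wells for no effect and DMSO wells without LPI for full effect.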 The note with it: LPI antagonism, at 10 µM, stronger effect = higher value.
G-protein coupled receptor 55 (Homo sapiens), sequence (Q9Y2T6 whole entry, looked up): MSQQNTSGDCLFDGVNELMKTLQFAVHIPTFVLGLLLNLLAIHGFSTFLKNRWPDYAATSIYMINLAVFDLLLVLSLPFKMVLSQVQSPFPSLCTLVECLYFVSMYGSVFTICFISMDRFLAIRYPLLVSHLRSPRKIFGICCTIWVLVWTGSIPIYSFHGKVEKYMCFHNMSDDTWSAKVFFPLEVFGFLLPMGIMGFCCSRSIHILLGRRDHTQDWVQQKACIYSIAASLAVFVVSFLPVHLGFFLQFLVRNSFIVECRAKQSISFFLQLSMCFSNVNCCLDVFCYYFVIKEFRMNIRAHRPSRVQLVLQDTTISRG
For the molecule `CCN(CC(O)Cn1c2ccccc2c2ccccc21)S(=O)(=O)c1ccc(C)cc1` (configuration not stated), the inhibition (in general, the drop in the measured response relative to a control, in per cent) was 22.4% (inactive).
The result for `CCN(CC)CCN(C(=O)c1ccc2c(c1)OCCO2)c1nc2cc(C)cc(C)c2s1` reads 9.6% (inactive).
The result for `Cc1ccc2nc(N(CCCN(C)C)C(=O)CCc3ccccc3)sc2c1` reads 29.6% (inactive); that for `CNC(=O)c1ncoc1-c1ccc(Cl)cc1`, 12.3% (inactive); that for `CCN1C(=O)N/C(=C/c2ccc(C)o2)C1=O`, -0.6% (inactive).
The figure for `CCOC(=O)C1CCCN(S(=O)(=O)c2cc(Br)cc3c2N(C(=O)CC)CC3)C1` (configuration not stated) is -0.6% (inactive); for `O=C(Nc1ccccc1)c1nnsc1S(=O)(=O)c1ccc(Cl)cc1` it is 4.3% (inactive).
Consider `Cc1cc(C)nc(NS(=O)(=O)c2ccc(NC(=O)C3CC3)cc2)n1`, for which the inhibition is 0% (inactive).
The figure for `O=C(N/N=C/c1ccoc1)c1ccccc1O` is -2.7% (inactive); for `O=S(=O)(c1ccc(F)cc1)N1CCc2ccccc21` it is 9.6% (inactive).
The figure for `CCOC(=O)C1=C(C)NC(=O)NC1c1ccc(Br)o1` (configuration not stated) is -4% (inactive).
The figure for `O=C(/C=C/c1ccco1)NC(=S)Nc1ccccc1N1CCCC1` is 23% (inactive).
Regarding `CCOC(=O)C1C(C(=O)OCC)C1(c1ccccc1)c1ccccc1` (configuration not stated), the inhibition is 94.1% (active).
Consider `Cc1ccccc1N1CCN(C(=O)C2CCC(=O)N(C3CCCC3)C2)CC1` (configuration not stated), for which the inhibition is 5.6% (inactive).
The result for `COc1ccc(S(=O)(=O)N(CC(=O)N2CCCCCC2)c2ccccc2OC)cc1` reads 9.8% (inactive).
The result for `O=C(c1ccco1)N(CCCN1CCOCC1)c1nc(-c2ccc(Cl)cc2)cs1` reads 69.4% (active); that for `COc1ccc2nc(NC(=O)CN(c3ccc(C)cc3)S(=O)(=O)c3c(C)nn(C)c3C)sc2c1`, 22.1% (inactive); that for `Cc1csc(SCC(=O)Nc2sccc2C(N)=O)n1`, 2.4% (inactive).
The figure for `Cc1ccc(C(=O)Nc2ccccc2N2CCCC2)cc1` is -6.2% (inactive).
For `Cc1ccc2nc3c(cc(C(=O)NCc4ccco4)c(=N)n3Cc3ccco3)c(=O)n2c1`, the inhibition is 23.2% (inactive).
The figure for `CCOC(=O)C(C)(C)N(Cc1ccc(Cl)cc1)S(=O)(=O)c1ccc(Cl)c([N+](=O)[O-])c1` is 44.2% (inactive); for `Clc1ccccc1OCCn1ccnc1` it is 1.9% (inactive).
The figure for `CC(C)(C)c1ccc(C(=O)Nc2ccc(C(=O)N3CCOCC3)cc2)cc1` is 13% (inactive); for `O=C(NC1CCCC1)C(c1cccnc1)N(C(=O)c1ccco1)c1cccc(F)c1` (configuration not stated) it is -23.3% (inactive).
The figure for `COc1ccc(S(=O)(=O)n2nc(-c3cc(OC)c(OC)c(OC)c3)cc2N)cc1OC` is -6.7% (inactive).
`Cn1c(=O)n(C/C=C/c2ccccc2)c(=O)c2c1nc1n2CCCN1Cc1ccccc1`: the inhibition was 12.5% (inactive).
The figure for `CCCNC(=O)NC(=O)CSc1nncs1` is 1.8% (inactive); for `Nc1nonc1-n1nnc(C(=O)N/N=C/c2ccccc2Cl)c1-c1ccc2c(c1)OCO2` it is -3.5% (inactive).
The figure for `COc1ccc2[nH]c3c(=O)n(/N=C/c4ccc(OC)c(CN5CCCC5)c4)c(C)nc3c2c1` is 11.7% (inactive); for `Cc1ncsc1CCOC(=O)c1ccc(N2CCOCC2)c([N+](=O)[O-])c1` it is -11% (inactive).
The result for `O=C(N1CCCC1)C(F)(F)Oc1ccc(F)cc1` reads 10.6% (inactive); that for `CC1=NOC(=O)/C1=C\c1ccc(-c2ccc(Cl)cc2Cl)o1`, 21% (inactive).
Regarding `CCCCn1c(=O)[nH]c(=O)c2c1nc(CN1C(=O)c3ccccc3S1(=O)=O)n2CCC`, the inhibition was 8.3% (inactive).
The result for `CCOc1cc(CNCCO)cc(Br)c1OCc1ccc(Cl)cc1Cl` reads 11.8% (inactive); that for `Cc1ccc(OCC(=O)N2c3ccccc3NC(=O)C2(C)C)c([N+](=O)[O-])n1`, 6.9% (inactive).
The figure for `COC(=O)C1=C(C)N(Cc2ccccc2)C(=O)/C1=C\c1ccco1` is 2.2% (inactive); for `CC1(C)Cc2ccccc2-c2nc3ccccc3c(=O)n21` it is 0.3% (inactive); for `Nc1ccc(C2(c3ccc(N)cc3)OC(=O)c3ccccc32)cc1` it is 4% (inactive).
As to `Cc1cc(C)nc(Nc2n[nH]c(-c3ccccc3Cl)n2)n1`, the inhibition was 0.2% (inactive).
The result for `CN(C1CCCCC1)S(=O)(=O)c1ccc(NC(=O)C2CCCCC2)cc1` reads 0.9% (inactive); that for `COc1ccccc1NS(=O)(=O)c1cc(N)ccc1N1CCCCC1`, -8.3% (inactive); that for `O=C1NC2(CCCCCC2)N=C1c1ccc(Br)cc1`, 2.5% (inactive).
The figure for `CCC(NS(=O)(=O)c1ccc2c(c1)NC(=O)C(C)C(=O)N2)c1cccs1` (configuration not stated) is 1% (inactive); for `CCOC(=O)c1sc2nc(N3CCOCC3)c3c(c2c1N)CC(C)(C)N(C)C3` it is -4.1% (inactive).
For the molecule `Oc1ccc(-c2n[nH]c(C(F)(F)F)c2-c2ccccc2)c(O)c1`, the inhibition is 20.9% (inactive).
The result for `COc1ccc(C(CCN)c2ccc3c(c2)OCO3)cc1` (configuration not stated) reads 12.6% (inactive); that for `CC(C)(C)OC(=O)NCc1ccc(CNC(=O)c2[nH]cnc2C(=O)N[C@@H](Cc2ccccc2)C(=O)OCc2ccccc2)cc1`, 35.5% (inactive); that for `CCOC(=O)CC1C(=O)NCCN1c1nc2ccc(C)cn2c(=O)c1/C=C1\SC(=S)N(CC(C)C)C1=O` (configuration not stated), 26.9% (inactive).
For `O=c1c(-c2ccc(Cl)cc2)coc2c(CN3CCOCC3)c(O)ccc12`, the inhibition is -5.8% (inactive).
`COc1ccc(C2c3ccc(O)cc3Oc3ncn4nc(-c5ccncc5)nc4c32)cc1OC` (configuration not stated): the inhibition is 5.3% (inactive).
The figure for `CCOC(=O)C1=C(C)NC(=O)NC1c1ccccc1Cl` (configuration not stated) is 14% (inactive); for `C=CCN(C(=O)CNC(=O)c1ccco1)C(C(=O)NC1CCCCC1)c1ccc(F)cc1` (configuration not stated) it is 73.3% (active).
The result for `Cc1cc(CSc2ccccc2)ccc1NC(=O)COc1ccccc1C` reads 5.6% (inactive).
The figure for `c1ccc(CN2CCC(Nc3nc(-c4ccccc4)nc4ccccc34)CC2)cc1` is 31% (inactive); for `COc1ccc(C2c3ccc4ccccc4c3Oc3ncn(Cc4ccco4)c(=N)c32)cc1OC` (configuration not stated) it is 96.1% (inactive).
For `CCCN(CC1CC1)C(=O)COC(=O)c1ccc(CNS(=O)(=O)c2ccc(F)c(Cl)c2)cc1`, the inhibition is 0.7% (inactive).
Take `COc1ccc(-c2cn[nH]c2-c2ccc(OCC(=O)NN)cc2O)cc1`: the inhibition is -13.4% (inactive).
The result for `COc1ccc(-c2ccc(-c3nnc(Cc4ccc(OC)c(OC)c4)o3)cc2)cc1` reads -4.2% (inactive); that for `Cc1nonc1NC(=O)CSc1nnc(N)s1`, -5.8% (inactive).
The figure for `N#Cc1ccccc1NC(=O)CN1CCOCC1` is 9.8% (inactive); for `CSc1nc(Cl)c(C#N)c(-c2ccc(C)cc2)n1` it is 68.5% (active); for `O=C(c1cccc(C(F)(F)F)c1)N1CCN(S(=O)(=O)c2ccc(Cl)s2)CC1` it is 9.8% (inactive).
